Test results reported in PubChem BioAssay (NCI).
The panel holds about 83,000 compounds, 20% with a hit somewhere; the sample as a whole holds those more often.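 How to read the values: 0–100, growth inhibition (40 = 60% inhibited); 0, no net growth; -100 to 0, cell death (-40 = 40% of starting cells died; -100 = all dead).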 The source made the active and inactive calls. How the source made its calls: active means growth percent below 10; inactive means the rest.

Key:
Test in all cases: NCI-60 one-dose screen, 48 h (100 = growth as untreated, 0 = no growth, -100 = all killed)
Conditions in all cases: 10 µM unless noted
[1] = system: NCI-H23 lung
[2] = system: NCI-H226 lung
[3] = system: NCI-H322M lung
[4] = system: HOP-62 NSCLC
[5] = system: NCI-H460 lung
[6] = system: HOP-92 NSCLC
[7] = system: NCI-H522 lung
[8] = system: A549/ATCC NSCLC
[9] = system: 786-0 renal
[10] = system: COLO 205 colon
[11] = system: DU-145 prostate
[12] = system: K-562 leukemia
[13] = system: MALME-3M melanoma
[14] = system: MDA-MB-231 breast
[15] = system: RXF 393 renal
[16] = system: SF-268 CNS
[17] = system: SF-295 CNS
[18] = system: SF-539 CNS
[19] = system: UACC-257 melanoma
[20] = system: M14 melanoma

Measured: growth

S=C1CCSC(=S)N1CCCN1C(=S)CCSC1=S
active: [7] 5.23%
inactive: [1] 81.1% | [2] 101% | [3] 113% | [4] 90.5% | [5] 97.7% | [6] 106% | [8] 97.7% | [9] 44.9% | [10] 64.2% | [11] 73.3% | [12] 29.4% | [13] 74.2% | [14] 75.3% | [15] 57.9% | [16] 87.2% | [17] 105% | [18] 71.6% | [19] 89% | [20] 83.1%

CSc1nc2sc3c(c2c(=O)n1-c1ccc([N+](=O)[O-])cc1)CCCCC3
inactive: [1] 90.8% | [2] 94% | [3] 88.8% | [4] 73.4% | [5] 74.7% | [6] 94.6% | [7] 81% | [8] 81.1% | [9] 95.7% | [10] 99% | [11] 99% | [12] 94.1% | [13] 91.4% | [14] 75.3% | [15] 84.1% | [16] 98.7% | [17] 68.8% | [18] 95.3% | [19] 91.2% | [20] 94.9%

O=C(Cn1c2c(c3ccccc31)CCCC2)Nc1ccc(-c2nc3ccccc3s2)cc1
inactive: [1] 94.5% | [2] 106% | [3] 101% | [4] 102% | [5] 101% | [6] 89.6% | [7] 94.9% | [8] 105% | [9] 109% | [10] 104% | [11] 98.8% | [12] 74.4% | [13] 105% | [14] 96% | [15] 105% | [16] 97.6% | [17] 103% | [18] 102% | [19] 106% | [20] 108%

CC(=O)Nc1nc2ccc(NS(=O)(=O)c3cccc4c(N(C)C)cccc34)cc2[nH]1
inactive: [1] 70.5% | [2] 68.7% | [3] 82.2% | [4] 69.3% | [5] 68% | [6] 72.2% | [7] 43.3% | [8] 68% | [9] 79.7% | [10] 65.9% | [11] 87.8% | [12] 20.6% | [13] 52.3% | [14] 63.5% | [15] 53.8% | [16] 65.6% | [17] 37.3% | [18] 57.9% | [19] 61.9% | [20] 35.9%

CSc1nnc(-c2cnn3c2NC(c2ccccc2)C3)n1-c1ccc(C(F)(F)F)cc1 (stereo not given)
active: [12] 3.03%
inactive: [1] 72.6% | [2] 73.5% | [3] 72.3% | [4] 61.1% | [5] 61.8% | [6] 64.3% | [7] 26.1% | [8] 45.5% | [9] 66.1% | [10] 63.9% | [11] 85.1% | [13] 69.8% | [14] 64.8% | [15] 79.1% | [16] 65.1% | [17] 32% | [18] 80.3% | [19] 51.4% | [20] 54.3%

O=C(Cn1c(=O)sc2nc3ccccc3nc21)Nc1ncc(Cc2cccc(Cl)c2Cl)s1
inactive: [1] 97.1% | [2] 86.5% | [3] 97.1% | [4] 97.2% | [5] 104% | [6] 100% | [7] 82.5% | [8] 99.6% | [9] 99.8% | [10] 95.6% | [11] 112% | [12] 102% | [13] 117% | [14] 90.6% | [15] 109% | [16] 94.4% | [17] 102% | [18] 98.7% | [19] 107% | [20] 100%

N#CC1=C(N)Oc2c(sc3c(Br)cccc23)C1c1ccc(F)cc1 (stereo not given)
active: [5] 9.57% | [7] -6.79% | [10] -35.7% | [12] 9.02% | [15] -2.88% | [17] 5.32% | [18] -27.1% | [20] 9.58%
inactive: [1] 31.1% | [2] 36.6% | [3] 41.3% | [4] 26.3% | [6] 41% | [8] 24.1% | [9] 12.2% | [11] 24.1% | [13] 49.4% | [14] 16.9% | [16] 25.5% | [19] 74.1%

CN(C)CCNc1nc2c3cc(Cl)ccc3nn2c2ccccc12
inactive: [1] 45.5% | [2] 61.1% | [3] 40.2% | [4] 43.9% | [5] 15.8% | [6] 36.8% | [7] 67% | [8] 31.5% | [9] 38.1% | [10] 26.3% | [11] 54.3% | [12] 46.5% | [13] 42% | [14] 46.8% | [16] 45.7% | [17] 26.9% | [18] 36.8% | [19] 52.5% | [20] 62.1%
active: [15] 4.75%
